Assay [1] in a line: NCI Yeast Anticancer Drug Screen. Data for the rad50 strain (AID 155).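 Also: 0% = growth of vehicle-only cultures of the same strain.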 Particulars: S. cerevisiae rad50 strain growth inhibition, active compounds read high. The method in brief:
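Genetically altered yeast (DNA repair pathway); compound treatment; growth inhibition vs vehicle ctrl.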

A short description of assay [2]: NCI Yeast Anticancer Drug Screen. Data for the mec2-1 strain (AID 157). The settings on record: S. cerevisiae mec2-1 strain, active compounds read high. The method in brief: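 Growth inhibition is read against vehicle-treated controls after compound exposure of the mec2-1 yeast strain, which is defective in DNA damage repair or cell cycle control.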
Assay [3] can be described thus: NCI Yeast Anticancer Drug Screen. Data for the sgs1 mgt1 strain (AID 161).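 Also: 0% = growth of cultures given vehicle only.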 The settings on record: S. cerevisiae sgs1 mgt1 strain, active compounds read high. The method, boiled down:
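Yeast cells carrying a defined DNA-repair defect were exposed to test compounds. Growth inhibition was measured relative to vehicle-treated controls.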

The nature of assay [4]: NCI Yeast Anticancer Drug Screen. Data for the cln2 rad14 strain (AID 165).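 Also: 0% = growth equal to vehicle treated cultures.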 The settings on record: S. cerevisiae cln2 rad14 strain, active compounds read high. The method in brief: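 Growth inhibition, relative to vehicle-treated controls, is the read-out. The test organism is a yeast strain with defined genetic alterations, cln2 rad14.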
A short description of assay [5]: NCI Yeast Anticancer Drug Screen. Data for the bub3 strain (AID 167). The settings on record: S. cerevisiae bub3 mutant strain, active compounds read high. The method, boiled down: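 Yeast carrying a defined mutation is treated with each compound, and growth is compared with that of vehicle-exposed cells to give inhibition.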
The nature of assay [6]: NCI Yeast Anticancer Drug Screen. Data for the mlh1 rad18 strain (AID 175). Particulars: S. cerevisiae mlh1 rad18 strain growth inhibition, active compounds read high. The method in brief:
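Cells of a genetically altered yeast strain, deficient in DNA damage repair, were treated with compound. Their growth was then compared with that of vehicle-treated cultures to give inhibition.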

Setting [7] is: at 5.0 µM (retest, dose inferred, filed as 0.5).
Where [8] appears, read: at 50.0 µM (retest, dose inferred, filed as 5.0).

The panel holds about 79,000 compounds, 15% with a hit somewhere; the sample as a whole holds those more often. Unmarked numbers belong to inactive results. Calls of active or inactive are those of the source. Rule as the data show it: active = growth inhibition above about 70%; inactive = the rest.

Consider `COc1ccc(C(c2cc3c(cc2O)OCO3)N2CCCC2)c(OC)c1` (configuration not stated), for which the growth inhibition is 10% in assay [1] (setting [7]); 96% (active) in assay [1] (setting [8]); 98.5% (active) in assay [1] (at 50.0 µM); 0% in assay [2] (setting [7]); 97% (active) in assay [2] (setting [8]); 98.2% (active) in assay [2] (at 50.0 µM). The growth inhibition in assay [3] (setting [7]) was 0%; in assay [3] (setting [8]), 97% (active); in assay [3] (at 50.0 µM), 98.8% (active); in assay [4] (setting [7]), -15%; in assay [4] (setting [8]), 76% (active); in assay [4] (at 50.0 µM), 61.2%. In addition, the growth inhibition in assay [5] (setting [7]) is 5%; in assay [5] (setting [8]), 99% (active); in assay [5] (at 50.0 µM), 97.8% (active); in assay [6] (setting [7]), -3%; in assay [6] (setting [8]), 97% (active); in assay [6] (at 50.0 µM), 96% (active).

For `O=C(CC(O)c1ccccc1)Sc1ccccc1` (configuration not stated), the growth inhibition was -1% in assay [1] (setting [7]); 13% in assay [1] (setting [8]); 72% (active) in assay [1] (at 50.0 µM); -2% in assay [2] (setting [7]); 8% in assay [2] (setting [8]); 50% in assay [2] (at 50.0 µM). Also, the growth inhibition is 1% in assay [3] (setting [7]); 42% in assay [3] (setting [8]); 63.1% in assay [3] (at 50.0 µM); -2% in assay [4] (setting [7]); -7% in assay [4] (setting [8]); -9.2% in assay [4] (at 50.0 µM). Further, the growth inhibition in assay [5] (setting [7]) was -6%; in assay [5] (setting [8]) it was 4%; in assay [5] (at 50.0 µM), 80% (active); in assay [6] (setting [7]) it was -8%; in assay [6] (setting [8]), 20%; in assay [6] (at 50.0 µM), 74% (active).

`CC(C)N=Cc1cc(I)cc(I)c1O.CC(C)N=Cc1cc(I)cc(I)c1O.[Co]`: the growth inhibition is 99% (active) in assay [1] (setting [7]); 99% (active) in assay [1] (setting [8]); 96.8% (active) in assay [1] (at 50.0 µM); 99% (active) in assay [2] (setting [7]); 99% (active) in assay [2] (setting [8]); 97.6% (active) in assay [2] (at 50.0 µM). For the same compound, the growth inhibition in assay [3] (setting [7]) is 99% (active); in assay [3] (setting [8]) it was 99% (active); in assay [3] (at 50.0 µM) it was 97.2% (active); in assay [4] (setting [7]), 98% (active); in assay [4] (setting [8]), 98% (active); in assay [4] (at 50.0 µM) it was 96.1% (active). For the same compound, the growth inhibition was 98% (active) in assay [5] (setting [7]); 99% (active) in assay [5] (setting [8]); 96.5% (active) in assay [5] (at 50.0 µM); 99% (active) in assay [6] (setting [7]); 99% (active) in assay [6] (setting [8]); 97% (active) in assay [6] (at 50.0 µM).

Regarding `O=[N+]([O-])c1cccc2c(O)cccc12`, the growth inhibition in assay [1] (setting [7]) is 3%; in assay [1] (setting [8]), 58%; in assay [1] (at 50.0 µM) it was 59%; in assay [2] (setting [7]), 0%; in assay [2] (setting [8]), 35%; in assay [2] (at 50.0 µM), 33.4%. Also, the growth inhibition in assay [3] (setting [7]) is -2%; in assay [3] (setting [8]), 31%; in assay [3] (at 50.0 µM) it was 39.1%; in assay [4] (setting [7]), -3%; in assay [4] (setting [8]) it was 30%; in assay [4] (at 50.0 µM) it was 33.8%. Moreover, the growth inhibition in assay [5] (setting [7]) was -1%; in assay [5] (setting [8]), 65%; in assay [5] (at 50.0 µM), 47.2%; in assay [6] (setting [7]), 0%; in assay [6] (setting [8]), 43%; in assay [6] (at 50.0 µM) it was 73.5% (active).

Turning to `c1cc(SSc2ccncc2)ccn1`, the growth inhibition in assay [1] (setting [7]) was 47%; in assay [1] (setting [8]) it was 100% (active); in assay [1] (at 50.0 µM), 51.1%; in assay [2] (setting [7]), 50%; in assay [2] (setting [8]), 100% (active); in assay [2] (at 50.0 µM), 85.5% (active). Further, the growth inhibition in assay [3] (setting [7]) is 55%; in assay [3] (setting [8]), 100% (active); in assay [3] (at 50.0 µM), 56.8%; in assay [4] (setting [7]), 34%; in assay [4] (setting [8]), 97% (active); in assay [4] (at 50.0 µM) it was 42%. The growth inhibition in assay [5] (setting [7]) was 45%; in assay [5] (setting [8]), 69%; in assay [5] (at 50.0 µM), 92.6% (active); in assay [6] (setting [7]) it was 65%; in assay [6] (setting [8]), 100% (active); in assay [6] (at 50.0 µM), 82.1% (active).

Take `COC(=O)c1ccc(SCC(=O)c2ccc([N+](=O)[O-])o2)cc1`: the growth inhibition was 4% in assay [1] (setting [7]); 90% (active) in assay [1] (setting [8]); 97% (active) in assay [1] (at 50.0 µM); 4% in assay [2] (setting [7]); 98% (active) in assay [2] (setting [8]); 98% (active) in assay [2] (at 50.0 µM). For the same compound, the growth inhibition in assay [3] (setting [7]) is 5%; in assay [3] (setting [8]), 81% (active); in assay [3] (at 50.0 µM) it was 79.3% (active); in assay [4] (setting [7]), -4%; in assay [4] (setting [8]) it was 96% (active); in assay [4] (at 50.0 µM), 95.3% (active). The growth inhibition in assay [5] (setting [7]) is -5%; in assay [5] (setting [8]) it was 46%; in assay [5] (at 50.0 µM), 60.4%; in assay [6] (setting [7]), 2%; in assay [6] (setting [8]), 79% (active); in assay [6] (at 50.0 µM) it was 98.5% (active).

Consider `O=C1C=CC(=O)N1c1ccc(Cl)cc1Br`, for which the growth inhibition in assay [1] (setting [7]) is 49%; in assay [1] (setting [8]) it was 42%; in assay [1] (at 50.0 µM), 93.3% (active); in assay [2] (setting [7]), 40%; in assay [2] (setting [8]), 44%; in assay [2] (at 50.0 µM), 94.3% (active). Moreover, the growth inhibition in assay [3] (setting [7]) was 100% (active); in assay [3] (setting [8]) it was 100% (active); in assay [3] (at 50.0 µM), 94.2% (active); in assay [4] (setting [7]) it was 68%; in assay [4] (setting [8]), 100% (active); in assay [4] (at 50.0 µM), 92.4% (active). Moreover, the growth inhibition in assay [5] (setting [7]) is 100% (active); in assay [5] (setting [8]), 99% (active); in assay [5] (at 50.0 µM), 58.4%; in assay [6] (setting [7]) it was 28%; in assay [6] (setting [8]), 45%; in assay [6] (at 50.0 µM) it was 92.5% (active).

Turning to `Nc1ccc(Cl)c2ccccc12`, the growth inhibition in assay [1] (setting [7]) was -1%; in assay [1] (setting [8]), 42%; in assay [1] (at 50.0 µM), 84.2% (active); in assay [2] (setting [7]), -4%; in assay [2] (setting [8]), 20%; in assay [2] (at 50.0 µM), 76.8% (active). For the same compound, the growth inhibition was -5% in assay [3] (setting [7]); 12% in assay [3] (setting [8]); 71.2% (active) in assay [3] (at 50.0 µM); 40% in assay [4] (setting [7]); 26% in assay [4] (setting [8]); 53.5% in assay [4] (at 50.0 µM). Also, the growth inhibition in assay [5] (setting [7]) was 6%; in assay [5] (setting [8]), 48%; in assay [5] (at 50.0 µM) it was 57.9%; in assay [6] (setting [7]), -4%; in assay [6] (setting [8]), 33%; in assay [6] (at 50.0 µM), 74.5% (active).

In the case of `CN(C)CCCNc1c(C#N)[n+]([O-])c2cc(Cl)ccc2[n+]1[O-]`, the growth inhibition in assay [1] (setting [7]) is 59%; in assay [1] (setting [8]), 93% (active); in assay [1] (at 50.0 µM), 66.7%; in assay [2] (setting [7]) it was 72% (active); in assay [2] (setting [8]) it was 93% (active); in assay [2] (at 50.0 µM) it was 43.5%. The growth inhibition was 60% in assay [3] (setting [7]); 90% (active) in assay [3] (setting [8]); 61.9% in assay [3] (at 50.0 µM); 70% (active) in assay [4] (setting [7]); 90% (active) in assay [4] (setting [8]); 45.6% in assay [4] (at 50.0 µM). Moreover, the growth inhibition was 88% (active) in assay [5] (setting [7]); 94% (active) in assay [5] (setting [8]); 60% in assay [5] (at 50.0 µM); 80% (active) in assay [6] (setting [7]); 93% (active) in assay [6] (setting [8]); 68.8% in assay [6] (at 50.0 µM).

Values taken from PubChem BioAssay (NCI).
